From PubChem
An excerpt weighted towards active compounds, which were near 0.63% of everything screened.
PKM2 activator = PKM2 (human) enzyme activation; P14618; purified PKM2, Kinase-Glo ATP luminescence, activation; response scale: 0% is enzyme alone, no compound; Potency, µM (series often up to 57.5 µM), inactives show at the highest dose activation, actives largely listed as activators; 260,000 tested, 0.34% active; AID 1631; note: nearly all actives have a fitted effect of over 55% in size
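Purified hPK-M2 (>95%) run at intermediate activity with 0.1 mM ADP and 0.5 mM PEP in 50 mM imidazole pH 7.2, KCl, MgCl2; 1 h room temperature. ATP formed read by Kinase-Glo luminescence; normalized to uninhibited and no-enzyme controls.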
GAA glycogen mod = inhibitors or activators of human alpha-glucosidase glycogen cleavage. recombinant GAA, glycogen substrate, Amplex Red glucose oxidase fluorescence. Potency, µM (titrated, usually from 76.4 µM), inactives show at the highest dose activity change, negative = inhibition, hits mostly inhibitors. 300,000 tested, 0.38% active. AID 2100;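 note: 0% = full enzyme reaction and -100% = no-enzyme basal signal; the screen sought inhibitors and activators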
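Recombinant human enzyme (4 nM); glycogen substrate; 37 C, 40 min, pH 5.0. Readout: coupled glucose oxidase/Amplex Red fluorescence.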
GALK inh = galactokinase (human) inhibition | Purified GALK, Kinase-Glo residual ATP luminescence | Potency, µM (titrated, usually from 57.5 µM), without a hit: at the highest dose activity change, negative = inhibition, usual class: inhibitors | 270,000 tested, 0.007% active
Target sequence (P51570 whole entry, looked up): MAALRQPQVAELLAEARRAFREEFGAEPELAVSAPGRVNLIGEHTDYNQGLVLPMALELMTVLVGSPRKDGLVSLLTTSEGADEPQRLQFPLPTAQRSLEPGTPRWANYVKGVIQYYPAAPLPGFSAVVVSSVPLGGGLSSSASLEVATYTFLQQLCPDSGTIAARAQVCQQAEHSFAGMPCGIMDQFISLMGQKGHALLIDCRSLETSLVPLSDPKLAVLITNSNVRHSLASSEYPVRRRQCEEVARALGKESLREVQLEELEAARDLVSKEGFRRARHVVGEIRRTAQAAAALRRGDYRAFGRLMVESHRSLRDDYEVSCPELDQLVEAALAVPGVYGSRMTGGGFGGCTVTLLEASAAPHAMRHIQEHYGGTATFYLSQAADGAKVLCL
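Galactose (100 uM) and ATP (35 uM) were turned over by 5 nM GALK for 1 h at RT. Kinase-Glo Plus then converted the remaining ATP into a luminescent signal.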
GAA inh = inhibitors of human lysosomal alpha-glucosidase. P10253. purified human GAA, 4-MU-alpha-glucoside fluorescence. Potency, µM (doses to about 76.9 µM), for the others: at the highest dose activity change, negative = inhibition, hits mostly inhibitors. 200,000 tested, 0.005% active. AID 1466;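 note: plate controls were uninhibited enzyme wells for no effect and no-enzyme background for full effect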
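Human enzyme at 4 nM with 400 uM 4-methylumbelliferyl-alpha-D-pyranoside, citrate/phosphate buffer pH 5.0, 0.005% Tween-20, 20 min at room temperature. Compounds up to 77 uM. 4-MU fluorescence (Ex 365/Em 440) read after NaOH/glycine stop; AC50 from Hill fit.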
GAA spleen mod = inhibitors or activators of human alpha-glucosidase in spleen homogenate | Potency, µM (series often up to 79.9 µM), for the others: at the highest dose activity change, negative = inhibition, actives largely listed as inhibitors | AID 2112 | P10253 | human spleen homogenate, 4-MU-alpha-glucoside fluorescence | 240,000 tested, 0.006% active;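 note: 0% = enzyme with vehicle and -100% = no enzyme basal signal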
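Human spleen homogenate (1 ug) with 4-methylumbelliferyl-alpha-D-glucopyranoside (1 mM final) in 50 mM citrate/phosphate pH 5.0, 0.01% Tween-20; 40 min at 37 C. Stopped at pH 10; 4-MU fluorescence Ex 365/Em 440 nm; AC50 by Hill fit.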
The depositor's hits bear a star; ? = inconclusive; . = no result given; [ ] = dose if it differs, or a comment. Calls come from the whole dose curve; as a rule, active = well fitted curve in the direction sought with a large enough effect; inconclusive = small, poorly fitted or top-dose-only effect, or another doubt; inactive = no such curve, though single readings can be large; an effect the other way counts as inactive or inconclusive. Unless noted, % is set by controls: 0 for no effect and ±100 for the full control effect; potency is the fitted concentration of half-maximal effect.

SMILES	PKM2 activator	GAA glycogen mod	GALK inh	GAA inh	GAA spleen mod
O=[N+]([O-])c1ccc2c3c(cccc13)CC2	.	.	.	.	-1.3%
C[C@@H]1O[C@@H](O[C@H]2CC[C@@H](O[C@H]3[C@H](O)C[C@H](c4ccc5c(c4O)C(=O)C4=C(C5=O)[C@@]5(O)C(=O)C[C@](C)(O[C@H]6CC[C@H](O[C@H]7C=CC(=O)[C@H](C)O7)[C@H](C)O6)C[C@@]5(O)C=C4)O[C@@H]3C)O[C@H]2C)C=CC1=O	.	.	.	.	-7.3%
O[C@H]1[C@H](O)[C@@H](O)CN2CC[C@H](O)[C@H]12	0.7%	1.98µM*	.	11.2µM*	1.26µM*
CC(C)n1c(O)c(C2c3cc(Cl)ccc3Oc3[nH]c(=O)n(C(C)C)c(=O)c32)c(=O)[nH]c1=O (centres undefined)	14.1µM*	-1.2%	-5.9%	.	-4.1%
Oc1ccccc1/C=N/NP(=S)(c1ccccc1)c1ccccc1	-4.4%	-2.6%	7.4%	-7.4%	-0.6%
CC1=C(O)C(=O)C=C2C1=CC=C1[C@]2(C)CC[C@@]2(C)C3C[C@](C)(C(=O)O)CC[C@@]3(C)CC[C@@]12C (some centres undefined)	.	.	.	.	5.3%
Oc1ccc(/C=N/NP(=S)(c2ccccc2)c2ccccc2)cc1O	6.3%	15.8µM*	-1.3%	-6.9%	-2.3%
Oc1cc2c(cc1O)[C@H]1c3ccccc3CN[C@@H]1CC2	?	2.51µM*	-1.7%	-6.5%[15.4 µM]	7.1%
CC(Cl)CCl (centres undefined)	.	.	.	.	-1.3%
C#CCO	.	.	.	.	-7.7%
COc1cc([C@@H]2c3cc4c(cc3[C@@H](OC)[C@H]3COC(=O)[C@H]23)OCO4)cc(OC)c1O	31.6µM*	-0.1%	-1.8%	.	-15.9%
O=S(=O)(O)F	.	.	.	.	8.5%
O=C1NC(=O)N(c2ccc3c(c2)OCO3)C(=O)/C1=C\c1ccc(-c2ccccc2C(=O)O)o1	25.1µM*	10.2%	.	-8.8%	-1.2%
C=CCN1CCc2cccc3c2[C@H]1Cc1ccc(O)c(O)c1-3	?	6.31µM*	-2.1%	.	.
CC(=O)c1c(O)n(-c2cccc(Cl)c2)c(=O)[nH]c1=O (tested in a mixture with another compound)	1.4%	0.8%	-3.1%	.	-0.3%
C=CCc1c(C)nc(C)nc1N/N=C/c1ccc(N(C)C)cc1	-4.1%	15.8µM*	0.2%	3.8%	-4.1%
Oc1ccc(/C=N/NP(=S)(c2ccccc2)c2ccccc2)c(O)c1O	21.7%	15.8µM*	-4.0%	?	-4.3%
O[C@@H]1CCCN2C[C@@H](O)[C@@H](O)C12 (some centres undefined)	.	.	.	.	4.8%
CCCN1CCc2cc(O)cc3c2C1Cc1ccc(O)c(O)c1-3 (centres undefined)	.	.	.	.	-6.1%
O=C1NC(=O)N(c2cccc(Cl)c2)C(=O)/C1=C\c1ccc(Sc2nc3ccccc3[nH]2)o1	18.6%	8.4%	0.5%	8.6%	-14.0%
COc1ccc(N2C(=O)/C(=C/C=C/c3ccccc3[N+](=O)[O-])C(=O)NC2=S)cc1	20µM*	-4.1%	2.5%	-2.3%	1.2%
O=C1NC(=O)N(c2ccc3c(c2)OCO3)C(=O)/C1=C/c1ccc(N2CCCCC2)o1	5.0%	-9.7%	-2.0%	-10.7%	-5.7%
COc1ccc(N2C(=O)/C(=C/c3cccs3)C(=O)NC2=S)cc1	14.1µM*	-4.3%	.	.	-3.9%
CC(=O)[O-].CC(=O)[O-].O.O.[Cd+2]	.	.	.	.	-5.8%
CCC(=NCCc1ccccc1)c1c(O)[nH]c(=O)[nH]c1=O	-1.2%	1.0%	4.6%	.	-9.8%
SMILES	PKM2 activator	GAA glycogen mod	GALK inh	GAA inh	GAA spleen mod
O=C1NC(=O)N(c2ccccc2)C(=O)/C1=C/c1ccc(Sc2ccccc2)o1	28.2µM*	-0.2%	3.3%	5.5%[15.4 µM]	2.9%
Cc1onc(-c2ccccc2)c1C(=O)Nc1ccc(S(=O)(=O)N2CCCC2)cc1	-0.5%	14.1µM*	-0.6%	-2.5%	2.0%
Nc1ccc2c3c(cccc13)CC2	-1.9%	25.1µM*	-0.7%	3.8%	-11.0%
CC(=NCCc1ccccc1)c1c(O)[nH]c(=O)[nH]c1=O	28.2µM*	-0.2%	-1.2%	.	-0.7%
S=C=Nc1cccc2ccccc12	.	.	.	.	-3.9%
CCn1nc(-c2cccs2)nc2c(=O)n(C)c(=O)nc1-2	-7.5%	-8.7%	1.26µM*	1.6%	-2.7%
c1ccc2c(c1)Nc1ccccc1S2	-10.4%	17.8µM*	-2.3%	2.4%[15.4 µM]	-3.5%
O=C(Nc1cccc(C(=O)Nc2cc(C(=O)Nc3ccc([S+](=O)([O-])[O-])c4cc([S+](=O)([O-])[O-])cc(SOOO)c34)ccc2F)c1)Nc1cccc(C(=O)Nc2cc(C(=O)Nc3ccc([S+](=O)([O-])[O-])c4cc([S+](=O)([O-])[O-])cc([S+](=O)([O-])[O-])c34)ccc2F)c1	.	.	.	.	3.8%
N#CSCSC#N	.	.	.	.	0.6%
